Source: PubChem BioAssay AID1347426 (Functional Genomics Laboratory (NCATS/FGL), 2020)
In all, about 31,000 sequences went through this assay and about 1,400 (4.5%) were called active.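 The calls were made as follows: active = median seed-adjusted z-score above 1 or below -1; inactive = the rest.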 The full list was thinned out, with actives kept by preference.

assay: Novel Modifiers of Survival Motor Neuron (SMN) Protein: Gene Identification via Genome-wide siRNA Screen; settings: HEK293T SMN2-luciferase reporter, siRNA knockdown, 72 h; actives lie on both sides;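 also: luminescence tracks full-length SMN protein made from the SMN2 reporter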
Outline: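 Steps: spot 1 pmol siRNA, add Lipofectamine RNAiMax in serum-free DMEM, seed HEK293T SMN2–luciferase reporter cells; incubate 72 h at 37 °C; add ONE-Glo; normalize luminescence to control siRNA, log10, MAD. Candidates: |MAD| > 1.0.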

Row | Sequence | median seed-adjusted z-score
1 | GUCUCUGACGGGUCCAUUATT against BMP1 | -0.298 (inactive)
2 | GGAAACCAGUGGAUAUUAATT against F11 | -0.0319 (inactive)
3 | GCAGAAGAAAGAACCCGUUTT against DYNC1I1 | -0.716 (inactive)
4 | GCGAUGAUGUGGAACCUUATT against TBC1D9 | -0.0473 (inactive)
5 | GGUACUCCAGAGUAUAACATT against CMYA5 | -0.858 (inactive)
6 | GCAACUUCCUAGAACUGUUTT against PCYT1B | 0.177 (inactive)
7 | GCAUCAGCAUAAGUCCAUUTT against SIAH1 | 1.5 (active)
8 | GGCUGUACAUCUGGACCAATT against NFKBIE | -0.452 (inactive)
9 | GCUCCAUCAUCGUUGCAUUTT against SYPL2 | 0.233 (inactive)
10 | GGAUCAUGCUGAGAUGCAATT against RASAL2 | 0 (inactive)
11 | GGAGUUUGCGUUUGAGGUATT against PLCD1 | -0.0473 (inactive)
12 | GGACUUUGACAAGAACAGUTT against CYP1A2 | 0 (inactive)
13 | GGAUGGUCGGAUUCUGAAATT against ITPKC | 0.218 (inactive)
14 | CAACCUUGCGGCAUGCAAATT against PRSSL1 | -0.221 (inactive)
15 | GAAUCUACAGGAAACGAGATT against SETD8 | -1.52 (active)
16 | GGGAGUCUUUCUUCGGGAATT against ABCG1 | -0.609 (inactive)
17 | AAACAGACAGAGAUAAGUATT against UBE2D3 | 1.62 (active)
18 | GCUCGAUUAACAAAAUAUATT against SLC30A5 | 0.401 (inactive)
19 | UGCAGCCUCUCCAAACUUATT against SP6 | -0.176 (inactive)
20 | CAAGUACAAUACUAACUGUTT against ZNF280C | 0.336 (inactive)
21 | GCCUGGAUGCUAAUCAAGATT against S100A12 | 0.346 (inactive)
22 | CCAGGAGAAAUAUAAGUCATT against ZNF627 | 0.204 (inactive)

Row | Sequence | median seed-adjusted z-score
23 | CGGAUACGCUAAAAAUCAATT against B3GNTL1 | 0 (inactive)
24 | CAACAACUGCUACCAAGAUTT against SLC6A4 | 1.43 (active)
25 | GACCGUUUAAUGAAGCUUUTT against SPTLC2 | 0 (inactive)
26 | CCAGUGCUCCCGAAACUGATT against KRTAP5-5 | -1.07 (active)
27 | CCUCUAGAAGGAUCUAAUATT against MMP19 | 0.43 (inactive)
28 | GGUCCAUCCAAAUUGUGGATT against CYP21A2 | -0.26 (inactive)
29 | CCACCAGCGUGAUCAUUGUTT against GALNT6 | -0.287 (inactive)
30 | GGAAAGUUGUGGGUCUAAUTT against SERPINA7 | 0.0925 (inactive)
31 | CAGAAGACCUGGUGCCCUATT against SPI1 | 0.384 (inactive)
32 | CGCAAAAAGGCAGACGAAATT against DUX5 | -0.295 (inactive)
33 | GAGGAUUACUAAUUGAUCUTT against CHM | 0.743 (inactive)
34 | GCAUAUGGUUCUGAAGAUATT against GTF2E1 | 1.76 (active)
35 | GCACGAUAUAUAUAGCUAUTT against RIPK2 | 0.176 (inactive)
36 | GGGAGAGUGGUGAACGUAUTT against CBR1 | -0.6 (inactive)
37 | GGAGUGUGAUGAUUCGUGATT against DGKK | 0 (inactive)
38 | GGAAAUUCAGGUACGGAUATT against ADAMTS4 | -0.0153 (inactive)
39 | CAUCACCGCUGGGUCCAAATT against FABP1 | -0.302 (inactive)
40 | UUUCCAAACAAGUACCUAATT against CKS2 | 0.0907 (inactive)
41 | GGGAUAUGAUAGAUCCUUATT against CPO | 0.0875 (inactive)
42 | CCAGUUUAUUGGAAACCGATT against NOP56 | 0.307 (inactive)
43 | GGGACCAUCCUGUUCUUCATT against KCNK12 | 1.04 (active)
44 | GAAGCUUGAGGAACACGAATT against GOLGB1 | 0.0851 (inactive)

Row | Sequence | median seed-adjusted z-score
45 | CGGAGACCGUACGAAAGUATT against A2M | -1.96 (active)
46 | CGAACUUCCUCAUCGGCAATT against PRLHR | 0 (inactive)
47 | GGAGAGACCAGUAAACCGATT against NSFL1C | -0.0899 (inactive)
48 | GACCCAUACAGAAAGUAGATT against SSR1 | -0.434 (inactive)
49 | UCAAUAAACUGCACGAAUATT against HS3ST1 | 1.21 (active)
50 | GAGUUCCUCUGGUCACUAUTT against TTC18 | -1.15 (active)
51 | GGGAAUAUCUCUUCCGACATT against ACTL7A | 1.1 (active)
52 | GACGAGACCUCUUCUCUCATT against ART1 | 0.0033 (inactive)
53 | GGACAGUAGUGUGCAACGATT against LRIT1 | -0.611 (inactive)
54 | GCAUCUAUGUAACAAAGAUTT against DLG4 | -0.498 (inactive)
55 | GCGUGAUCCUUGCCUCUAATT against GDPD4 | 0.0109 (inactive)
56 | GACUGUUCGUUUCCCAGAUTT against CHRNA7 | -0.485 (inactive)
57 | GACUAUUCCUGAUCCUUAUTT against AGBL2 | -0.796 (inactive)
58 | ACUGGACAGUGGUAUCAGATT against UBASH3A | -1.1 (active)
59 | CAGUGUAUCUGAACCUAUUTT against EFTUD1 | -1.39 (active)
60 | GGUUGUAACUGCAAGAUCATT against TIMP3 | -1.05 (active)
61 | GAACAGGCGUGCCAAGUCUTT against MIXL1 | -0.204 (inactive)
62 | GAACUGUCGGCGGAACAUUTT against MFAP3L | 1.03 (active)
63 | GAAUAUGAAACAUUCGAUATT against GLRX3 | 0.0784 (inactive)
64 | CCACGUACCCUUCAUCAAATT against KIF11 | -0.381 (inactive)
65 | GAGGUGAUCUUAGACCUGATT against QSOX2 | 0.498 (inactive)
66 | GUUCAGCCGUGGAAAGAAATT against WFDC6 | 0.0443 (inactive)

Row | Sequence | median seed-adjusted z-score
67 | GGAUCUGGUUCAACUUGGATT against FUT3 | 0.11 (inactive)
68 | GCAACACCAUCGUCUGUGATT against P2RY13 | -0.0427 (inactive)
69 | GGGCAUGUUUCGUACCGUUTT against MYH10 | 0.0877 (inactive)
70 | GAAUGUCAUCCGUAUUUCATT against AKR1C3 | -0.00538 (inactive)
71 | GAUACAGUCUACGCAGUUATT against ATPAF1 | 0.393 (inactive)
72 | AGAUAAAGCGAUCUAAACUTT against ASCC3 | -0.192 (inactive)
73 | AAAUUAGAGUGAACAAGAATT against NFIC | 0.72 (inactive)
74 | AGAUAUAUAAAUCAACGAATT against LSM3 | -1.36 (active)
75 | GCAUAUACCAUCGCUGUAATT against SUPT16H | 1.2 (active)
76 | CAAGGAGCAGGGAUAUGAATT against ADAP2 | -1.1 (active)
77 | CAUGGACCCUGAUGACAUATT against UROD | 1.11 (active)
78 | CAAGGUUCUUGGUUGGGUATT against ZDHHC13 | -0.381 (inactive)
79 | CCAGUCGCGUAAGACAACATT against PYDC1 | -1.44 (active)
80 | GCAGUAGAAGUAUCCGGGATT against THSD4 | 0.0657 (inactive)
81 | GGUCAUACACGGGAUCUCUTT against SLC30A2 | -0.402 (inactive)
82 | GGCAUUACCGUGUAUAACATT against CHST10 | 0.115 (inactive)
83 | GAGUGUAACUGCAACCAGATT against NTNG2 | 0.403 (inactive)
84 | GAUGUAACAUUGACAUUGATT against NOTCH2 | 0.000598 (inactive)
85 | GAAUCUGUCAGGAAUGACATT against RARB | 0.409 (inactive)
86 | AGCCCUUGACCUUAUCUAATT against CSTB | 1.08 (active)
87 | GGCUAACUCGAUUUAAGCATT against TIGD2 | -0.13 (inactive)
88 | GGAUGUCCAGAGGCACUAATT against POLA2 | -0.114 (inactive)

Row | Sequence | median seed-adjusted z-score
89 | GAAACUUCCUAAGUCGAAATT against FAM57A | 0.0434 (inactive)
90 | GAGAGUGCCUUACACCAAATT against HOXD13 | 0.116 (inactive)
91 | CACCUACUGUGAUGACAGATT against EPAS1 | -0.166 (inactive)
92 | GCUGAUGACUGUCGUUAUATT against TBX3 | 0 (inactive)
93 | GGAAAUUAGAUACCGAGGATT against SLC25A30 | 0 (inactive)
94 | GCUAUUGAGUUUGCCCAAATT against ADHFE1 | 0.418 (inactive)
95 | CAGCAACCAUGGAAAUCGATT against MYST4 | 0.138 (inactive)
96 | GGCAAGUUCUCCUUCGACATT against ALDH3B1 | 0.148 (inactive)
97 | CUGCAAGACUUGGAGCUAATT against HDLBP | -1.18 (active)
98 | GGAACAGCACAGAACAGCATT against ARID5A | 0.0642 (inactive)
99 | GUACCUAAGUUGGAGCUGATT against TRPT1 | -0.671 (inactive)
100 | CAAUCACCGCUGUGGUAAATT against UCP1 | -0.0744 (inactive)
101 | CCUACACGGUCCUUCGUAATT against HEPHL1 | 0.0681 (inactive)
102 | GGAAGGUGAUUGAUCCUAATT against HNRNPD | 0.504 (inactive)
103 | GUGUCAGAGUUUAUAUCAATT against PDE4D | 0 (inactive)
104 | GCAAGACCUGGUCAGUAUATT against NOX4 | -0.246 (inactive)
105 | CCACUAGCUGAUUACUAUATT against MED6 | -2.15 (active)
106 | AAGUGUGCCUGAAUACUAUTT against KHDRBS2 | -0.335 (inactive)
107 | GCAUAUGACUUGUAUUCCUTT against TFB2M | 0.206 (inactive)
108 | CAAGGAGAGGCAUAACGUATT against DNASE1L3 | 0.0678 (inactive)
